Shown are actives, neighbours in structure and some others; about 10% of the full set was active somewhere.
hNpr1 antagonist: blocks ANP-stimulated signaling of human Npr1 receptor; P16066; AID 1347048; HEK293 hNpr1 GloSensor cGMP, ANP-stimulated luminescence; Potency, µM (doses to about 46.3 µM), for the others: at the top dose activity change, negative = inhibition, actives largely listed as inhibitors; 1.6% of 76,000 active; calls by dose curve; note: nearly all actives have a fitted effect of over 60% in size
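Compound pre-incubated 30 min at room temperature on GloSensor-loaded HEK293 cells stably carrying hNpr1 and the pGS-40F cGMP biosensor. Stimulation uses hNppA at 0.1 nM final; luminescence is taken at baseline and 20 min post-agonist.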
Luciferase inh: inhibitors of firefly (Photinus pyralis) luciferase. Potency, µM (top dose mostly 115 µM), usual class: inhibitors. AID 1347043. 2.5% of 76,000 active. purified P. pyralis luciferase, luminescence, biochemical; note: nearly all actives have a fitted effect of over 65% in size
Target sequence (P08659 whole entry, looked up): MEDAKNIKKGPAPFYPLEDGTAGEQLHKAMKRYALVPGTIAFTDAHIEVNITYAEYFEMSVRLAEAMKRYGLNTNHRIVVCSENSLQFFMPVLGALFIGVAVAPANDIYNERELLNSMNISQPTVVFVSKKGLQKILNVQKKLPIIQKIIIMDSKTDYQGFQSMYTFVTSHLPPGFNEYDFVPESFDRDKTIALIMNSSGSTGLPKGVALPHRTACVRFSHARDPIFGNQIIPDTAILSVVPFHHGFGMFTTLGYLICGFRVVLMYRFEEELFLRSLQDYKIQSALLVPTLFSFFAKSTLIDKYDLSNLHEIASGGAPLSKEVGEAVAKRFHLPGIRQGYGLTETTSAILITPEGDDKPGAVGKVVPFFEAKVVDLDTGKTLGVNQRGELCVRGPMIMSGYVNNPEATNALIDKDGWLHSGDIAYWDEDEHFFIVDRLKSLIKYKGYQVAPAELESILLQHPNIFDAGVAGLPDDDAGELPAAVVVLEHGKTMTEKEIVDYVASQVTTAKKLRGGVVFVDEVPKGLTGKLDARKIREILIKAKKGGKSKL
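FLuc 10nM, D-luciferin 10uM, ATP 10uM, Mg acetate 10mM, Tris acetate pH 7.5, Tween/BSA; cpd qHTS; enzyme added last; CCD luminescence.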
NIH3T3 tox: NIH 3T3 cell cytotoxicity | NIH 3T3 viability, CellTiter-Glo ATP luminescence, 48-72 h | 4.3% of 94,000 active | AID 1345082 | Potency, µM (top dose mostly 96.7 µM), inactives show at the top dose activity change, negative = cytotoxicity, hits mostly inhibitors; note: nearly all actives have a fitted effect of over 55% in size
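NIH 3T3 cells at 400 cells/well received 23 nL of compound by pintool and were incubated 48 or 72 h at 37 °C. Viability was read as ATP-coupled CellTiter-Glo luminescence.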
GPT2 inhibitor: blocks human glutamate pyruvate transaminase 2; Q8TD30; Recombinant GPT2, coupled pyruvate oxidase/HRP Amplex Red fluorescence; Potency, µM (doses to about 57.7 µM), for the others: at the highest dose activity change, negative = inhibition, actives largely listed as inhibitors; 0.25% of 100,000 active; AID 1671188; note: nearly all actives have a fitted effect of over 60% in size
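Fluorescence read-out: pyruvate from GPT2 turnover coupled to pyruvate oxidase, HRP and Amplex Red (0.2mM ThPP, 0.2U/mL PO and HRP, 50uM Amplex final). Substrates 250uM a-KG, 2mM L-alanine; enzyme 10ng/uL; 30 min RT.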
HEK293 tox: cytotoxic compounds in HEK 293 cells; HEK 293 viability, ATP luminescence (CellTiter-Glo), 48-72 h; Potency, µM (titrated, usually from 115 µM), inactives show top-dose activity change, negative = cytotoxicity, actives largely listed as inhibitors; 6.6% of 94,000 active; AID 1345083; note: nearly all actives have a fitted effect of over 60% in size
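HEK 293 seeded at 250 cells/well receive compound via pintool. After 48 or 72 hr at 37 degree Celsius, 5% CO2 and 95% humidity, CellTiter-Glo is dispensed and luminescence read following 10 min at room temperature.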
An asterisk follows results filed as active; i = inactive; ? = inconclusive; nt = no result given; ! = a repeat was not active; [ ] = another dose, or the depositor's remark. Unless noted, calls come from the whole dose curve; as a rule, active = well fitted curve in the direction sought with a large enough effect; inconclusive = small, poorly fitted or top-dose-only effect, or another doubt; inactive = no such curve, though single readings can be large; an effect the other way counts as inactive or inconclusive. % is set by controls: 0 for no effect and ±100 for the full control effect; potency is the fitted concentration of half-maximal effect.

SMILES | hNpr1 antagonist | Luciferase inh | NIH3T3 tox | GPT2 inhibitor | HEK293 tox
CN(Cc1cccc(N2CCN(S(=O)(=O)c3ccccc3C(F)(F)F)CC2)c1F)S(C)(=O)=O | nt | nt | ? | nt | 35µM*
CC(C)(Oc1nn(CCOc2ccccc2)c2ccccc12)C(=O)Nc1cccnc1 | -21%[70.6 µM] | i | ? | -1%[88.5 µM] | ?
CC1Oc2ccc(NC(=O)c3ccc(Cl)cc3)cc2CN(Cc2cc(F)cc(F)c2)C1=O (configuration not stated) | -23% | i | ? | i | 20µM*
CN(Cc1ccccc1)C(=O)C1CCN(c2cc(C3CC(O)C3)ncn2)CC1 (configuration not stated) | 13µM* | i | -38% | -3% | ?
O=C(Cc1ccc(Br)cc1)N1CCCN(C(=O)C2CC2)c2ccccc21 | -2% | i | ? | -16% | ?
COc1ccc(N2CC3CCC(C2)N3Cc2cccc(-c3cccnc3)c2)cc1 | nt | nt | ? | 6.3µM* | 40µM*
Cc1ccc(C(=O)N2CCCC3(C2)Nc2cccnc2NC3=NC2CCCC2)cc1F (configuration not stated) | 3% | i | ? | -27% | 71µM*
O=C(c1ccccc1)N1CCCC(n2cc(-c3nc(-c4ccccc4)no3)nn2)C1 (configuration not stated) | 13µM* | ? | ? | i | ?
Cc1ccccc1C(=O)N(C)Cc1cccc(C(F)(F)F)c1 | 18%[70.6 µM] | i | ? | i | ?
Cc1cc(C)cc(-c2ccccc2CN)c1 | nt | nt | ? | -1%[88.5 µM] | 112µM*
CCN(C(=O)CCC(=O)N1CCC(c2nc(C(=O)N3CCCC3)c(C)o2)CC1)c1ccccc1 | nt | nt | ? | i | ?
CC1=C[C@@H](CNC(=O)c2cnccn2)[C@H](C(C)C)C[C@H]1Cc1nc2ccc(C)cc2[nH]1 | ? | i | ? | -2%[88.5 µM] | 32µM*
COc1ccnc(-c2nnc3ccc(N4CCc5ccccc5CC4)nn23)c1 | 5%[70.6 µM] | i | 50µM* | -13%[88.5 µM] | 56µM*
Cc1nc(C)c(C(=O)N2CCCC(COc3ccccc3C(=O)N3CCOCC3)C2)s1 (configuration not stated) | -1% | i | ? | i | 2%
O=[N+]([O-])c1ccccc1CN1C[C@H](O)C[C@H]1c1nc(Cc2ccc(F)cc2Cl)no1 | 1%[70.6 µM] | ? | ? | i | 112µM*
O=C(NCC(F)(F)F)c1cn2cc(-c3cccc(C(F)(F)F)c3)sc2n1 | nt | nt | ? | i | ?
CC(C)CCN1CC(CN[S+](=O)([O-])c2ccccc2)C2(C1)CN(c1ccccc1)C2 (configuration not stated) | -17%[70.6 µM] | i | 45µM* | ? | ?
Cc1ccccc1NC(=O)c1cnc2c(c1)N(C(=O)Cc1cn(C)c3ccccc13)CCC2 | -15%[70.6 µM] | i | ? | -15%[88.5 µM] | ?
COc1ccccc1-c1cccc(CN2CCCC(C(=O)NCc3cccc(Cl)c3)C2)c1 (configuration not stated) | nt | nt | 32µM* | i | 14µM*
COc1cccc(-c2ccc(C(=O)NCCN[S+](=O)([O-])c3ccccc3)cc2)c1 | nt | nt | ? | nt | 45µM*
CC(NC(=O)c1ccc(-c2ccc(N3CCCCCC3)nc2)cc1)c1cccnc1 (configuration not stated) | ? | ? | 25µM* | -12% | ?
CN(Cc1ccccc1)C1CCOC2(CCN(C(=O)NC3CCCC3)CC2)C1 (configuration not stated) | 4% | i | i | i | 5%
COc1ccc(CNC(=O)O[C@H]2COCCN(c3nc4ccccc4s3)C2)cc1 | -1%[70.6 µM] | i | ? | 1%[88.5 µM] | 89µM*
Cc1ccccc1-c1[nH]nc2ncc(-c3ccc(F)cc3)nc12 | -15%[70.6 µM] | 22µM* | ? | i | 45µM*
CC1(C)[C@H]2CC[C@@H](CNC(=O)N3CCCC3)[C@@H]1C2 | -7%[70.6 µM] | i | ? | i | 63µM*
SMILES | hNpr1 antagonist | Luciferase inh | NIH3T3 tox | GPT2 inhibitor | HEK293 tox
COc1ccc(-c2nnc(C[C@@H]3C[C@@H](C(C)C)[C@H](CNCc4cccnc4)C=C3C)o2)cc1 | -30% | i | ? | 5% | ?
COc1cccc(CN(C)C(C)c2cccs2)c1 (configuration not stated) | 0%[70.6 µM] | i | -10%[138 µM] | 2%[88.5 µM] | -27%[172 µM]
Cc1noc(C)c1-c1cnc2[nH]cc(CC(=O)NCc3cccnc3)c2c1 | 0%[70.6 µM] | i | 32µM* | i | ?
COCCOC1CCOC2(CCN(C(=O)COc3ccccc3)CC2)C1 (configuration not stated) | -7% | i | i | i | -1%
COc1ccccc1-c1cccc(C(=O)N2CCN(C(=O)Nc3ccc(Cl)cc3)CC2)c1 | nt | nt | ? | -2% | ?
C=CCNC1=C2C[C@@H](C)C[C@H](OC)[C@@H](O)[C@@H](C)C=C(C)[C@H](OC(N)=O)[C@@H](OC)C=CC=C(C)C(=O)NC(=CC1=O)C2=O | nt | nt | nt | 3% | nt
COc1ccc(CN2Cc3cc(NC(=O)c4ccc(F)cc4F)ccc3OC(C)C2=O)c(OC)c1 (configuration not stated) | -18% | i | ? | ? | 45µM*
COc1ccc(C(=O)N2CCCC(Cc3ncc(C)n3Cc3ccccc3)C2)c(OC)c1 (configuration not stated) | -3% | 22µM* | -7% | -1% | -21%
O=C1OCC2(CCN(Cc3cccc(OC(F)(F)F)c3)C2)N1c1ccncc1 (configuration not stated) | 7%[70.6 µM] | i | ? | -2%[88.5 µM] | 100µM*
COc1cccc(CCC2CCCN(C(=O)c3ccoc3C)C2)c1 (configuration not stated) | -2% | i | ? | -4% | 32µM*
CC1=C[C@@H](CNC(=O)CCC(=O)O)[C@H](C(C)C)C[C@H]1Cc1nc2ccc(F)cc2[nH]1 | 10%[70.6 µM] | i | -8%[138 µM] | -10%[88.5 µM] | 5%[172 µM]
COc1cccc(-c2cc(-c3ccc(OC)nc3)c3cncn3c2)c1 | -19%[70.6 µM] | i | ? | i | ?
CCN1C(=O)C2CC3(CCN(C(=O)NCc4ccccc4)CC3)CN2C1=O (configuration not stated) | 2% | i | i | i | -1%
CN1CCN([C@H]2CCN(C(=O)COCc3ccccc3)C[C@H]2CCCO)CC1 | 2% | i | -6% | -9%[11.5 µM] | -9%
CCOCCNC(=O)C1CCCCN1Cc1ccc(-c2cccs2)cc1 (configuration not stated) | nt | nt | 40µM* | i | ?
CC1Oc2ccc(NC(=O)c3ccc(F)cc3F)cc2CN(CCc2ccccc2)C1=O (configuration not stated) | 3% | i | -26% | -8% | ?
O=C(c1cn[nH]c1-c1ccc(F)cc1)N1CCC(OCCOc2ccccc2)CC1 | nt | nt | ? | 4% | 50µM*
CN(C)c1ncc2c(n1)C(C)(C(=O)NCc1ccc3c(c1)OCO3)CCC2 (configuration not stated) | -19%[70.6 µM] | i | ? | -25%[88.5 µM] | ?
CC(=O)N1CCC(C2CCN(C(=O)C3CC=CC3)C2)CC1 (configuration not stated) | -1% | i | -12% | 2% | -7%
Cc1nc(C)c(C(=O)N2CCCC(n3c(C)cnc3C3CCC3)C2)s1 (configuration not stated) | 2% | i | -7% | -9% | 0%
Cc1ccc(C2Cn3nnc(C(=O)N4CCC(C(=O)NCc5cccc(C)c5)CC4)c3CO2)cc1 (configuration not stated) | -1% | ? | i | i | 3%
